Experimental data taken from the supplement of paper PMC10849652.
Targets with a hit are over-represented here; the source holds about 8,800 in all. About 0.5% of all pairs of compound and target were hits.

Assays:
Assay in all cases: log2 fold change, soluble protein after heating vs DMSO (PISA); higher = thermal stabilisation; K562 lysate, 10 uM; active = over 0.2 and 3.5 SD of the protein, either way, in both replicates (recomputed)
nilotinib = compound: Cc1cn(-c2cc(NC(=O)c3ccc(C)c(Nc4nccc(-c5cccnc5)n4)c3)cc(C(F)(F)F)c2)cn1 [nilotinib]
Summary of the method: (§1)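 K562 pellets were dounce-homogenised in PBS pH 7.4 containing 1 mM MgCl2, and the crude extract, at 1 mg/mL protein, was exposed to 10 μM compound for 30 min. Aliquots were heated for 3 min across 48°C-58°C, pooled, brought to 0.5% NP-40 at 4°C and spun at 21,000xg for 90 min, with the supernatant taken as soluble protein. TMTpro 16plex LC-MS/MS with equalised channel sums quantified that protein. Values are log-two fold changes in thermal stability relative to solvent controls, taken from duplicates.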

[1] = compound: Cc1nc(Nc2n[nH]c3c2CN(C(=O)N[C@H](CN(C)C)c2ccccc2)C3(C)C)c2sccc2n1
Summary of the method: as §1

dasatinib = compound: Cc1nc(Nc2ncc(C(=O)Nc3c(C)cccc3Cl)s2)cc(N2CCN(CCO)CC2)n1 [dasatinib]
Summary of the method: as §1

[2] = compound: Cc1ncc(-c2ccnc(Nc3ccc(S(C)(=O)=O)cc3)n2)n1C(C)C
Summary of the method: as §1

[3] = compound: Cn1cc(-c2ccc3c(c2)CCN3C(=O)Cc2cccc(C(F)(F)F)c2)c2c(N)ncnc21
Summary of the method: as §1

quisinostat = compound: Cn1cc(CNCC2CCN(c3ncc(C(=O)NO)cn3)CC2)c2ccccc21 [quisinostat]
Summary of the method: as §1

tipifarnib = compound: Cn1cncc1[C@@](N)(c1ccc(Cl)cc1)c1ccc2c(c1)c(-c1cccc(Cl)c1)cc(=O)n2C [tipifarnib]
Summary of the method: as §1

[4] = compound: NC(=O)Nc1cc(-c2cccc(F)c2)sc1C(=O)N[C@H]1CCCNC1
Summary of the method: as §1

[5] = compound: NC(=O)c1cnc(N[C@@H]2CCCC[C@@H]2N)nc1Nc1cccc(-n2nccn2)c1
Summary of the method: as §1

[6] = compound: NC1(c2ccc(-c3nc4ccn5c(=O)[nH]nc5c4cc3-c3ccccc3)cc2)CCC1
Summary of the method: as §1

Measured: log2 fold change

RFC5 (UniProt P40937)
inactive: nilotinib 0.005 | [1] 0.001 | dasatinib -0.06 | [2] -0.005 | [3] 0.025 | quisinostat -0.078 | tipifarnib -0.023 | [4] 0.074 | [5] 0.025 | [6] -0.02

RAB8B (UniProt Q92930)
Sequence of UniProt Q92930 (Q92930 whole entry, looked up): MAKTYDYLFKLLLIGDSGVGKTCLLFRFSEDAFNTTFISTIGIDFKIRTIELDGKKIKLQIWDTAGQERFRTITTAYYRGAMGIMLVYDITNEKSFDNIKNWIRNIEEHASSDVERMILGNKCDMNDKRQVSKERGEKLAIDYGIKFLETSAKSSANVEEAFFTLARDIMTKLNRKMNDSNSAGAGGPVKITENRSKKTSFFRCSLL
inactive: nilotinib -0.136 | [1] -0.011 | dasatinib -0.038 | [2] -0.033 | [3] -0.096 | quisinostat -0.035 | tipifarnib 0.075 | [4] 0.019 | [5] 0.099 | [6] 0.029

RANBP6 (UniProt O60518)
Sequence of UniProt O60518 (O60518 whole entry, looked up): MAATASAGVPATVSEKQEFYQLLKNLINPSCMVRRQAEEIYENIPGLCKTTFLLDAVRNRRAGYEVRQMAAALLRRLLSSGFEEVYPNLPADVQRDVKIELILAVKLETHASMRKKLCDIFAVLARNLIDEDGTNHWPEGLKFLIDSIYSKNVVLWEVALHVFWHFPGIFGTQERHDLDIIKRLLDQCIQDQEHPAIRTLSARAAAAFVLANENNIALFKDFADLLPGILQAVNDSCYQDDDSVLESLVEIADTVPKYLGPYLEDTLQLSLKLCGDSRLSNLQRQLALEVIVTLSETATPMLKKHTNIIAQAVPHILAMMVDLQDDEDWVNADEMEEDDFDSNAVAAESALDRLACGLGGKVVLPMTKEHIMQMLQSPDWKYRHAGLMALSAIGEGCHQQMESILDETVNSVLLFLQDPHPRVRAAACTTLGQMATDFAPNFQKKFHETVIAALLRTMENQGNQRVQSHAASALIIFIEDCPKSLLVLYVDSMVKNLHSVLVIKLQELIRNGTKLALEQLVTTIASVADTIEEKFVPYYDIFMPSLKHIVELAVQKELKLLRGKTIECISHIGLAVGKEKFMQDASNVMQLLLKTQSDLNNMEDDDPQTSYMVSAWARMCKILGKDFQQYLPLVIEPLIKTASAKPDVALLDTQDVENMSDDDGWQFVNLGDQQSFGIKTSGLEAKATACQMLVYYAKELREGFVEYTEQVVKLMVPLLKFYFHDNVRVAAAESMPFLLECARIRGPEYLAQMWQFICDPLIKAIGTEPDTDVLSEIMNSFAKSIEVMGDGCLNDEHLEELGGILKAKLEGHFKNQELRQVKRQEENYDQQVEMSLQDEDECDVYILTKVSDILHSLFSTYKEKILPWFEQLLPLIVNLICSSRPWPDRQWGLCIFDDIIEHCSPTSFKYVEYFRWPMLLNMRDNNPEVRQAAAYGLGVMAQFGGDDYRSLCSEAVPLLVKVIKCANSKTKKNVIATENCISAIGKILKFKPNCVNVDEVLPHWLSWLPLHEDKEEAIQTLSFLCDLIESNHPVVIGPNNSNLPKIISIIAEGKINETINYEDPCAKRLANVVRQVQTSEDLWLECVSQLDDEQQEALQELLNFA
inactive: nilotinib 0.039 | [1] -0.036 | dasatinib -0.002 | [2] -0.071 | [3] 0.049 | quisinostat -0.063 | tipifarnib -0.072 | [4] 0.055 | [5] 0.062 | [6] -0.06

RPS29 (UniProt P62273)
inactive: nilotinib 0.117 | [1] 0.072 | dasatinib 0.22 | [2] 0.061 | [3] 0.112 | quisinostat 0.361 | tipifarnib 0.094 | [4] -0.116 | [5] -0.024 | [6] -0.068

RNF40 (UniProt O75150)
inactive: nilotinib -0.022 | [1] 0.009 | dasatinib -0.012 | [2] 0.003 | [3] 0.031 | quisinostat -0.029 | tipifarnib 0.003 | [4] 0.031 | [5] 0.009 | [6] -0.012

QTRT2 isoform 4 (UniProt Q9H974)
inactive: nilotinib -0.001 | [1] -0.024 | dasatinib 0.005 | [2] -0.024 | [3] -0.051 | quisinostat -0.059 | tipifarnib 0.022 | [4] 0.022 | [5] 0.004 | [6] 0.021

QSER1, A0A3B3IRW6
inactive: nilotinib -0.028 | [1] 0.056 | dasatinib 0.018 | [2] 0.042 | [3] 0.052 | quisinostat -0.117 | tipifarnib -0.048 | [4] 0.064 | [5] -0.027 | [6] -0.048

SEH1L isoform 1 (UniProt Q96EE3)
Sequence of UniProt Q96EE3 (Q96EE3 whole entry, looked up): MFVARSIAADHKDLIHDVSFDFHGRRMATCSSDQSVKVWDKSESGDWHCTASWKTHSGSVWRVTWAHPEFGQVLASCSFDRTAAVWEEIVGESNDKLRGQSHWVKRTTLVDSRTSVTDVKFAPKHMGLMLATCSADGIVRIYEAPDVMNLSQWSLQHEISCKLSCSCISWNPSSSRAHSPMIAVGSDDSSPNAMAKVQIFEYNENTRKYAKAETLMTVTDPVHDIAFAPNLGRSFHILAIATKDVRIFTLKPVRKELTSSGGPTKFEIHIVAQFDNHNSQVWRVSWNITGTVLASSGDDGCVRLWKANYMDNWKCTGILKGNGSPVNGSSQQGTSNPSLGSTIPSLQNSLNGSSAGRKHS
inactive: nilotinib -0.009 | [1] -0.019 | dasatinib 0.032 | [2] 0.006 | [3] 0.007 | quisinostat -0.008 | tipifarnib -0.008 | [4] 0 | [5] 0.003 | [6] -0.028

RAD51C (UniProt O43502)
inactive: nilotinib 0.013 | [1] 0.021 | dasatinib -0.014 | [2] 0.009 | [3] -0.019 | quisinostat 0.036 | tipifarnib 0.03 | [4] 0.051 | [5] 0.042 | [6] -0.021

R3HCC1 (UniProt Q9Y3T6)
inactive: nilotinib -0.023 | [1] 0.012 | dasatinib 0.043 | [2] 0.011 | [3] -0.049 | quisinostat -0.014 | tipifarnib -0.058 | [4] -0.036 | [5] 0.003 | [6] 0.038

RFC4 (UniProt P35249)
Sequence of UniProt P35249 (P35249 whole entry, looked up): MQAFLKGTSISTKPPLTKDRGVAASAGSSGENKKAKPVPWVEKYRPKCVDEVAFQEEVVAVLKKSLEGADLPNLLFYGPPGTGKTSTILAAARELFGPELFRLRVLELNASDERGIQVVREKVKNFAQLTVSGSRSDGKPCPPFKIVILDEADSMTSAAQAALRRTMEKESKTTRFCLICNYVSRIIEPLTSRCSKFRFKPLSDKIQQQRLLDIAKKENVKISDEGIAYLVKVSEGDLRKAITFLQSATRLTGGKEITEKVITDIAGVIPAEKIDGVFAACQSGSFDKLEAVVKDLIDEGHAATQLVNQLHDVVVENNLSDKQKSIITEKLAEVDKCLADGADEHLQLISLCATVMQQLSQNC
inactive: nilotinib 0.001 | [1] -0.029 | dasatinib -0.068 | [2] -0.002 | [3] 0.047 | quisinostat -0.016 | tipifarnib -0.004 | [4] 0.03 | [5] 0.015 | [6] -0.011

RNPS1 (UniProt Q15287)
active: quisinostat 0.239
inactive: nilotinib 0.025 | [1] -0.047 | dasatinib 0.044 | [2] -0.035 | [3] 0.034 | tipifarnib -0.056 | [4] 0.029 | [5] 0.018 | [6] -0.033

RPN2 (UniProt P04844)
Sequence of UniProt P04844 (P04844 whole entry, looked up): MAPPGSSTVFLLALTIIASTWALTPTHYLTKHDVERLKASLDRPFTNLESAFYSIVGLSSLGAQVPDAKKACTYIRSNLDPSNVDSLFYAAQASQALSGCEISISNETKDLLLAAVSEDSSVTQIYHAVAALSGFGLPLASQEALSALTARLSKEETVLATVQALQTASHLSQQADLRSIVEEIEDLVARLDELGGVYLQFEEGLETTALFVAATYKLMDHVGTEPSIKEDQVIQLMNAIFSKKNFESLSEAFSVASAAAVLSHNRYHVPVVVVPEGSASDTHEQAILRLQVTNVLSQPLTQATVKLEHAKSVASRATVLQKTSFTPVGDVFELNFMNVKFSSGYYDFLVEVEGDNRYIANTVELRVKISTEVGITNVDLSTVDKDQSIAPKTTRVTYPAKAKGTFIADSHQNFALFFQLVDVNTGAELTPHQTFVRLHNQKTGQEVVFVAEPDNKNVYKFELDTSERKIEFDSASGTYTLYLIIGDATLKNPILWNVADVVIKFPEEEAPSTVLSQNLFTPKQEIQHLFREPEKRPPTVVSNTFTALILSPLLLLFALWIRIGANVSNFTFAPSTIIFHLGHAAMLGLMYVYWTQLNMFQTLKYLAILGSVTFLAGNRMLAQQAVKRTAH
inactive: nilotinib -0.011 | [1] 0.005 | dasatinib -0.008 | [2] -0.013 | [3] -0.006 | quisinostat 0.049 | tipifarnib -0.015 | [4] -0.001 | [5] 0.011 | [6] -0.003

SEC13 isoform 3 (UniProt P55735)
Sequence of UniProt P55735 (P55735 whole entry, looked up): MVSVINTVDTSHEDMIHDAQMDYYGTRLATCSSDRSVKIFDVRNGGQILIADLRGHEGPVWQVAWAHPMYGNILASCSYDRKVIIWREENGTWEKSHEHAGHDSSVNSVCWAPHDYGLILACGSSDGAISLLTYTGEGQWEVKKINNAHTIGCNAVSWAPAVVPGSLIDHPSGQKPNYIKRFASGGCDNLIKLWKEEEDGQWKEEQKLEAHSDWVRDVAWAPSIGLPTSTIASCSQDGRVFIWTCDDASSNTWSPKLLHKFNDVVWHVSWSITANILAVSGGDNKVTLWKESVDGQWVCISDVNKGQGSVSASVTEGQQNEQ
inactive: nilotinib -0.02 | [1] 0.038 | dasatinib -0.01 | [2] 0.031 | [3] 0.02 | quisinostat 0.079 | tipifarnib -0.014 | [4] 0.006 | [5] 0.006 | [6] -0.006

RAB6D (UniProt Q53S08)
inactive: nilotinib -0.028 | [1] -0.019 | dasatinib -0.004 | [2] 0.111 | [3] -0.008 | quisinostat -0.056 | tipifarnib -0.162 | [4] -0.006 | [5] -0.013 | [6] -0.064

RALGAPB (UniProt Q86X10)
inactive: nilotinib -0.022 | [1] 0.029 | dasatinib -0.026 | [2] 0.026 | [3] 0.015 | quisinostat -0.048 | tipifarnib -0.021 | [4] 0.053 | [5] -0.019 | [6] -0.044

RHAG (UniProt Q02094)
Sequence of UniProt Q02094 (Q02094 whole entry, looked up): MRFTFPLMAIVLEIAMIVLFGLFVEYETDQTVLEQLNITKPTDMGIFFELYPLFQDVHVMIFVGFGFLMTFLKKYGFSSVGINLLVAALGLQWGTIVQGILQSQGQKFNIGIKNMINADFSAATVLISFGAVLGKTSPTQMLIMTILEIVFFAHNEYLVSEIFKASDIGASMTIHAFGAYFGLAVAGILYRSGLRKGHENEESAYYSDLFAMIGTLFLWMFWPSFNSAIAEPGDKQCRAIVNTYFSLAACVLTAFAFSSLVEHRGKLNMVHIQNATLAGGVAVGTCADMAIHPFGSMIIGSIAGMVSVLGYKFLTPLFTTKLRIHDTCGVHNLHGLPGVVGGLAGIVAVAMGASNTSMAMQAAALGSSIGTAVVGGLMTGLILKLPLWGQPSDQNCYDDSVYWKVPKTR
inactive: nilotinib 0.041 | [1] -0.013 | dasatinib -0.029 | [2] -0.016 | [3] -0.06 | quisinostat -0.142 | tipifarnib 0.011 | [4] 0.011 | [5] -0.024 | [6] -0.002

RNF123 (UniProt Q5XPI4)
inactive: nilotinib 0.012 | [1] -0.013 | dasatinib -0.059 | [2] 0.022 | [3] 0.054 | quisinostat -0.046 | tipifarnib -0.006 | [4] 0.04 | [5] 0.019 | [6] 0.01

RPL37A (UniProt P61513)
inactive: nilotinib 0.041 | [1] 0.011 | dasatinib 0.095 | [2] 0.067 | [3] 0.032 | quisinostat 0.139 | tipifarnib 0.008 | [4] -0.028 | [5] -0.013 | [6] -0.021

SERPINI1 (UniProt Q99574)
inactive: nilotinib -0.04 | [1] -0.013 | dasatinib 0.038 | [2] -0.034 | [3] -0.013 | quisinostat 0.035 | tipifarnib 0.036 | [4] 0.003 | [5] 0.009 | [6] -0.015

RAI14 isoform 2 (UniProt Q9P0K7)
inactive: nilotinib -0.004 | [1] -0.006 | dasatinib -0.003 | [2] -0.05 | [3] 0.013 | quisinostat -0.023 | tipifarnib -0.036 | [4] -0.02 | [5] 0.012 | [6] -0.013

RBM4 (UniProt Q9BWF3)
inactive: nilotinib -0.086 | [1] -0.011 | dasatinib 0.032 | [2] 0.029 | [3] 0.03 | quisinostat 0.033 | tipifarnib -0.067 | [4] 0.034 | [5] 0.046 | [6] 0.029

RASA2 (UniProt Q15283)
inactive: nilotinib -0.049 | [1] -0.037 | dasatinib -0.015 | [2] 0.063 | [3] 0 | quisinostat -0.071 | tipifarnib 0.018 | [4] -0.011 | [5] 0.042 | [6] -0.031

SATB2 (UniProt Q9UPW6)
Sequence of UniProt Q9UPW6 (Q9UPW6 whole entry, looked up): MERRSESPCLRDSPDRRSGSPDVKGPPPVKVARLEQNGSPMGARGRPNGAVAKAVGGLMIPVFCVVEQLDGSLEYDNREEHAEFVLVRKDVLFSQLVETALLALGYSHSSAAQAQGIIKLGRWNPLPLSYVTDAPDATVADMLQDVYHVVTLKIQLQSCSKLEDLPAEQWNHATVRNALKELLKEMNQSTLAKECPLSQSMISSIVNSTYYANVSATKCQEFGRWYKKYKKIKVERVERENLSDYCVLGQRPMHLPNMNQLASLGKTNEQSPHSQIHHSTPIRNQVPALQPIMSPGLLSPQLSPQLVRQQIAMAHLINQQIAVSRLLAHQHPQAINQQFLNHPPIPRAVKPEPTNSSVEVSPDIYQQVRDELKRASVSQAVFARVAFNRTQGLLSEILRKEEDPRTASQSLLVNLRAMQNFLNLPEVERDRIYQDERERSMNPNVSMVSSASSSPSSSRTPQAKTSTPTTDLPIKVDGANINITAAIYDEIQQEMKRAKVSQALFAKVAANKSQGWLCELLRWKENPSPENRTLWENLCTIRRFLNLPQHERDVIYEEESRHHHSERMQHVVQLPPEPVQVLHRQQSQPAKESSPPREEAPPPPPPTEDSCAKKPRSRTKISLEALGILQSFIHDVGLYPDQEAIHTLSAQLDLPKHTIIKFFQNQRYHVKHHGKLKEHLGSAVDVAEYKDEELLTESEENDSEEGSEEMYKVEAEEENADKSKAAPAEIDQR
inactive: nilotinib -0.08 | [1] -0.02 | dasatinib 0.041 | [2] -0.005 | [3] 0.013 | quisinostat -0.06 | tipifarnib 0.009 | [4] 0.018 | [5] 0.031 | [6] 0

RBBP8 isoform 2 (UniProt Q99708)
inactive: nilotinib -0.07 | [1] -0.003 | dasatinib 0.063 | [2] 0.081 | [3] 0.031 | quisinostat 0.074 | tipifarnib 0.022 | [4] 0.033 | [5] 0.035 | [6] -0.026

SCCPDH (UniProt Q8NBX0)
inactive: nilotinib 0.12 | [1] -0.002 | dasatinib 0.058 | [2] 0.151 | [3] -0.019 | quisinostat -0.058 | tipifarnib 0.049 | [4] -0.217 | [5] -0.081 | [6] 0.022

RALGAPA1 isoform 6 (UniProt Q6GYQ0)
inactive: nilotinib -0.05 | [1] -0.044 | dasatinib -0.018 | [2] -0.066 | [3] 0.071 | quisinostat -0.15 | tipifarnib 0.019 | [4] 0.039 | [5] 0.052 | [6] -0.08

RAP1B (UniProt P61224)
inactive: nilotinib 0.032 | [1] 0 | dasatinib 0.045 | [2] 0.027 | [3] -0.002 | quisinostat -0.007 | tipifarnib -0.034 | [4] -0.007 | [5] -0.029 | [6] -0.025

SEC62 (UniProt Q99442)
inactive: nilotinib 0.013 | [1] -0.032 | dasatinib 0.01 | [2] -0.038 | [3] -0.011 | quisinostat 0.083 | tipifarnib -0.055 | [4] -0.045 | [5] -0.007 | [6] -0.01

RBM5 (UniProt P52756)
Sequence of UniProt P52756 (P52756 whole entry, looked up): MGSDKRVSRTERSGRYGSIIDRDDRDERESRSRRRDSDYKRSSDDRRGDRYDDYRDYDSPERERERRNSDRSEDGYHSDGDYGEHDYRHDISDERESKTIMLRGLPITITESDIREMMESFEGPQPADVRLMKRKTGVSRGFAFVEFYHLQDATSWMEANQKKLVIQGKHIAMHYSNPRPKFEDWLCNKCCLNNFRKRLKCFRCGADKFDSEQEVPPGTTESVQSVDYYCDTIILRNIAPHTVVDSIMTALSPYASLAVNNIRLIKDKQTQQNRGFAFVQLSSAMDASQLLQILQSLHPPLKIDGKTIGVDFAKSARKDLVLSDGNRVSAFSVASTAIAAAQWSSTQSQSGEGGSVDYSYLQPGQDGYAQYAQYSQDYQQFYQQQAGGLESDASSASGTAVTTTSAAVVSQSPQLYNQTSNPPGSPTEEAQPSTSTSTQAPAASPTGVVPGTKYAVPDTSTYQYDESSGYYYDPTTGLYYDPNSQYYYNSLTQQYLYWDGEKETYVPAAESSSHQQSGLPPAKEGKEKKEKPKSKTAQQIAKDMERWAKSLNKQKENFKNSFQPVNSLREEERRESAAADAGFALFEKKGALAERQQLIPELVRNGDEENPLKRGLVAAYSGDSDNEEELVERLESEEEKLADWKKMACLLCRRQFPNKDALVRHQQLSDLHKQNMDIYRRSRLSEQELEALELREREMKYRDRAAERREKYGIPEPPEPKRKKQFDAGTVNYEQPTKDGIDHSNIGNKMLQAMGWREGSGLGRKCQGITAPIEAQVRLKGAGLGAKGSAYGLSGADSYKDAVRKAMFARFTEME
inactive: nilotinib 0.146 | [1] -0.085 | dasatinib 0.073 | [2] 0.028 | [3] -0.003 | quisinostat 0.027 | tipifarnib -0.015 | [4] 0.009 | [5] 0.114 | [6] 0.185
